FMDV antiviral: antivirals against foot and mouth disease virus; FMDV antiviral cell-based qHTS; Potency, µM (highest dose often 57.9 µM), without a hit: at the highest dose activity change, negative = inhibition, hits mostly inhibitors; AID 1159524; actives 1.2% (n = 410,000); calls by dose curve; tested in HEK293T cells; note: read-out not given here; potency is the fitted concentration of half-maximal effect; % is set by controls: 0 for no effect and ±100 for the full control effect; nearly all actives have a fitted effect of over 45% in size
HCV inhibitor: inhibitors of hepatitis C virus infection. Huh7.5.1 HCVcc-Cre infection, luciferase reporter, 44 h. Potency, µM (highest dose often 41.8 µM), for inactives: at the top dose activity change, negative = inhibition, usual class: inhibitors. actives 3.4% (n = 340,000); active = well fitted inhibition curve with a large enough effect; inconclusive = small, poorly fitted or top-dose-only effect, or another doubt; inactive = no such curve, though single readings can be large or run the other way; note: potency is the fitted concentration of half-maximal effect; % is set by controls: 0 for no effect and ±100 for the full control effect
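Seed cells (1,000/well) for 4 h; treat with compound and infect with HCVcc-Cre, moi about 0.5. Incubate 44 h, then detect luciferase activity.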
Shiga toxin inh: Shiga toxin inhibition; Vero cells, Shiga toxin protein synthesis inhibition reporter; inhibition, % at 38.7 µM; actives 9.2% (n = 290,000); AID 2315; in the data active = inhibition mostly above about 28%, no sharp cut-off; inactive = mostly below about 43%; note: 0% is about no effect
Cycloheximide cs: counter-screen hit for Shiga toxin inhibitors, cycloheximide; actives 12% (n = 300,000); cell reporter, cycloheximide protein synthesis inhibition counterscreen; max response, %; in the data active = max response mostly above about 13%, no sharp cut-off; inactive = mostly below about 14%; note: read at 38.3 µM for the half of the compounds with a filed dose; 0% is about no effect
Lassa entry inh: inhibitors of Lassa virus binding or cell entry. Lassa virus pseudotype entry inhibition, cell reporter. Potency, µM (doses to about 37.9 µM), for inactives: at the top dose activity change, negative = inhibition, usual class: inhibitors. actives 1.2% (n = 300,000). AID 540256; calls by dose curve; tested in HEK293 cells; note: potency is the fitted concentration of half-maximal effect; % is set by controls: 0 for no effect and ±100 for the full control effect; nearly all actives have a fitted effect of over 50% in size
Marburg entry inh: blocks Marburg virus binding to or entry into cells. Marburg virus pseudotyped entry inhibition, cell reporter. Potency, µM (doses to about 37.8 µM), for the others: at the top dose activity change, negative = inhibition, most hits filed as inhibitors. actives 1.8% (n = 300,000). AID 540276; calls by dose curve; tested in HEK293 cells; note: potency is the fitted concentration of half-maximal effect; % is set by controls: 0 for no effect and ±100 for the full control effect
Starred values were filed as active, the others as inactive; ? = inconclusive; . = no result given; + = active, no number; [ ] = remark or other dose. Most compounds without a hit are left out; they make up all but 13% or so of the library.

SMILES	FMDV antiviral	HCV inhibitor	Shiga toxin inh	Cycloheximide cs	Lassa entry inh	Marburg entry inh
CCSc1ccc(C(=O)Nc2ccc(-c3nc4ccc(C)cc4s3)cc2)cc1	5%	.	.	.	?	.
Cc1ccccc1NS(=O)(=O)c1cccc(C(=O)Nc2cccc(C(=O)O)c2)c1	-11%	7%	-1	-2	.	.
CC(CC(=O)O)CC(=O)Nc1cc([N+](=O)[O-])ccc1O (stereo unspecified)	-7%	-1%	-9	8	0%[46.1 µM]	-3%[46.1 µM]
COc1cc(/C=C/C(=O)Nc2ccccc2C(F)(F)F)cc(OC)c1OC	.	.	10	-1	.	.
O=C(NNc1ccc([N+](=O)[O-])cc1[N+](=O)[O-])c1ccco1	20µM*	-15%	-14	-2	?	?
Cc1ccc(-c2cc(Cc3ccc(F)cc3)c(=O)[nH]n2)cc1	-6%	2%	29	20*	.	.
CCOCC(=O)Nc1cc(C(=O)Nc2ccc(F)cc2)ccc1Cl	.	.	33*	29*	.	.
COc1ccc(OC)c(NC(=O)C2C(C(=O)O)C3(Cl)C(Cl)=C(Cl)C2(Cl)C3(Cl)Cl)c1 (stereo unspecified)	-21%	-12%	-4	-3	-11%[46.1 µM]	-10%[46.1 µM]
O=C(O)/C=C/C(=O)Nc1ccc(NC(=O)c2ccccc2)c(Cl)c1	-1%	8.9µM*	-11	12	?	?
Cc1c(/C=C/C(=O)c2ccc(C(C)C)cc2)cnn1C	-1%	32µM*	133*	40*	?	14%[46.1 µM]
COc1cc(C(=O)NC(C)C2CC3CCC2C3)cc(OC)c1OC (stereo unspecified)	-12%	-12%	3	-1	?	0%
COc1ccccc1OCC(=O)Nc1ccc(Cl)cc1	64%	-43%	51*	24*	?	14%
N#Cc1c(NC2CCCCC2)nc(-c2ccco2)c2c1CCCC2	0%	-20%	-5	-7	-13%	0%[46.1 µM]
O=C(N/N=C/c1cccnc1)c1cccc(F)c1	29%	9%	23*	20*	10%	-1%
Cc1ccc(SCC(=O)c2c(C)nc3ccccn23)cc1	-22%	?	62*	31*	26%[46.1 µM]	?
O=C(Nc1ccccc1F)c1coc(=O)c(Br)c1	-27%	31%	+	51*	-8%	-19%[46.1 µM]
Cc1cc(OCCCC(=O)NC2=NCCS2)ccc1Cl	5%	6%	-14	16	-15%	2%
Cc1cc(NC2CCCCC2)nc(NCc2ccccc2)n1	?	?	-18	-5	23µM*	12µM*
O=C(NCc1nc2ccccc2[nH]1)c1ccccc1F	41%	5%	72*	33*	?	0%[46.1 µM]
O=C(Oc1ccccc1C(=S)N1CCOCC1)c1cccc([N+](=O)[O-])c1	-1%	-14%	-3	-4	10%	?
CS(=O)(=O)N1N=C(c2cccs2)CC1c1ccccc1O (stereo unspecified)	0%	16%	-5	-2	-6%	-1%[46.1 µM]
C[n+]1ccccc1N1CCN(c2ccccc2Cl)CC1	-29%	1%	-3	-2	10%	-4%
COc1ccc(N2CCN(C(=O)Cn3c(=O)c4cccn4c4cccnc43)CC2)cc1	-9%	?	-4	-3	6%[46.1 µM]	0%[46.1 µM]
O=C(OCC(=O)N(Cc1ccccc1)Cc1ccccc1)c1cccc(O)c1	15%	8%	.	.	?	?
C=C1c2c(Cl)ccc(O)c2C(O)=C2C(=O)[C@@]3(O)C(O)=C(C(N)=O)C(=O)[C@@H](N(C)C)[C@@H]3[C@@H](O)[C@H]12	.	.	.	.	?	-31%
SMILES	FMDV antiviral	HCV inhibitor	Shiga toxin inh	Cycloheximide cs	Lassa entry inh	Marburg entry inh
COc1ccc(C2CC(c3cccs3)=NN2C(=O)CN2CCCCC2)cc1 (stereo unspecified)	45%	-4%	26*	11	3%	-5%[46.1 µM]
NC(=S)NC(=O)/C=C/c1ccccc1	26%	?	66*	30*	-35%	?
Cc1nc(Cl)sc1C(=O)Nc1ccc2ccccc2c1	0%	?	192*	66*	?	?
Cc1ccc2nc(-c3ccc(NC(=S)NC(=O)CC(C)C)cc3)sc2c1	56%	0%	+	34*	?	?
CNC(=O)c1ccsc1NC(=O)CCS(=O)(=O)c1ccccc1	-3%	-9%	16	15	14%	-1%
COc1cccc(C(=O)NCCSc2c(C)[nH]c3ccccc23)c1OC	?	13µM*	3	-1	.	.
COc1ccc(-c2[nH]ncc2CNC(C)c2ccccc2Cl)cc1F (stereo unspecified)	0%	-27%	-34	-1	.	.
Cc1cc2ccccn2c1C(=S)NC(=O)c1ccccc1	11%	-12%	37*	16	21%	?
COc1ccc2nc(NC(=O)C3CCN(C(=O)c4ccco4)CC3)sc2c1	11%	-3%	144*	36*	-27%	-17%[46.1 µM]
COc1ccc2c(c1)CCC1C2=NN(/C(C)=C\C(C)=O)C1c1ccc(F)cc1 (stereo unspecified)	29%	?	60*	62*	.	.
COc1ccccc1N1CC(C(=O)OCC(=O)Nc2cc(C)on2)CC1=O (stereo unspecified)	-12%	1%	.	.	-5%	11%[46.1 µM]
CCNC(=S)N1CCN(CCNC2=CC(=O)CC(C)(C)C2)CC1	7%	16%	-13	-2	.	.
O=C(Nc1cccs1)Nc1ccc(F)cc1F	47%	-19%	37	20*	?	12%[46.1 µM]
Cc1ccc(NC(=O)CNC(=O)c2ccc(C(C)(C)C)cc2)cc1S(=O)(=O)N1CCOCC1	-11%	-6%	.	.	?	?
COc1ccc(S(=O)(=O)N2CCNC(=O)C2)cc1Br	3%	25%	-17	-3	-3%	17%
CC(C)OCCCn1c(-c2ccco2)nc2nc3ccccc3nc21	-9%	10%	21	13*	-2%	-16%
O=C(O)c1cccnc1Nc1ccc(Cl)cc1	18%	5%	101*	27*	?	?
O=C(NCCc1ccccc1)c1ccc(-c2ccc(F)cc2)o1	27%	-18%	37	14	?	7%[46.1 µM]
